According to PubChem BioAssay AID485346 (Sanford-Burnham Center for Chemical Genomics, 2010):
Hit rate of the full screen: of about 330,000 compounds, about 10,000 (3%) were called active. The sample holds actives, similar compounds and a random draw of the others, so the mix is not that of the screen.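 How the source made its calls: active means inhibition of at least 50% at 8 µM in the primary screen; inactive means the rest.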

These molecules were tested against Protein Mdm4 (Homo sapiens) + E3 ubiquitin-protein ligase Mdm2 (Homo sapiens) (UniProt O15151+Q00987) (assay: disruptors of Mdm2/MdmX RING complex – cell-based, luminescence, split luciferase, SaOS-2, uHTS, primary screen (AID 485346)). Settings: SaOS-2 split-luciferase Mdm2/MdmX complementation, at 8 µM, stronger effect = higher value.
Protein Mdm4 (Homo sapiens) + E3 ubiquitin-protein ligase Mdm2 (Homo sapiens), sequence (O15151 whole entry, looked up): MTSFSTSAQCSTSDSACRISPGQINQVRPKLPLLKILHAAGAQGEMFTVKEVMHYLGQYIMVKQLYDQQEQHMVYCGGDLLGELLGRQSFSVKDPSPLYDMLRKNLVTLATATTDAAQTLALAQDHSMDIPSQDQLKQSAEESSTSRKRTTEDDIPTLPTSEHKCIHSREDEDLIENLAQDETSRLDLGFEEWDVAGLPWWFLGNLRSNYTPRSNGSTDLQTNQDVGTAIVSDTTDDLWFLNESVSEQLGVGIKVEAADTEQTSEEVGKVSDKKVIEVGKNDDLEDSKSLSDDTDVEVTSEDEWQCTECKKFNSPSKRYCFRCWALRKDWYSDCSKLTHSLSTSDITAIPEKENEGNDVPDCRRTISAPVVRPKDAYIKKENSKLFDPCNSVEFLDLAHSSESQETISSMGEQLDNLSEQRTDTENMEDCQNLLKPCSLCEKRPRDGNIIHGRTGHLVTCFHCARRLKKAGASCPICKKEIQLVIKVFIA
Protein Mdm4 (Homo sapiens) + E3 ubiquitin-protein ligase Mdm2 (Homo sapiens), sequence (Q00987 whole entry, looked up): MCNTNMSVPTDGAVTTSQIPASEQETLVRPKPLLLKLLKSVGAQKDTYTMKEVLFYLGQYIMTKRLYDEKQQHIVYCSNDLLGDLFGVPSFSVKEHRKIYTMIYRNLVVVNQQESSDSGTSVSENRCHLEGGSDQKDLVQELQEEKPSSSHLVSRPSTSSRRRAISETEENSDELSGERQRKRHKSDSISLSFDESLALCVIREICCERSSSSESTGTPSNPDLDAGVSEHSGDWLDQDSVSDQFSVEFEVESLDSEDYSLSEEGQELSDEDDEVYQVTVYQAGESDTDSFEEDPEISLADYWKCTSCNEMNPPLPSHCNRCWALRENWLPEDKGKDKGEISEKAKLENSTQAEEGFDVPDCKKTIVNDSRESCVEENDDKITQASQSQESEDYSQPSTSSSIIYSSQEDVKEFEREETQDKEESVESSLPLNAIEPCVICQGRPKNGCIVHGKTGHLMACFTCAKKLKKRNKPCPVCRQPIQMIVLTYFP

inhibition, inactive:
Nc1nnc2c(C(F)(F)F)nc3ccccc3n12 -2.03%
Cc1ccc(S(=O)(=O)N(Cc2ccccc2)c2ccccn2)cc1[N+](=O)[O-] 23.2%
CC1CC(=S)Nc2ccccc2N1Cc1ccccc1 (stereo unspecified) 18.7%
COc1ccc(C(=O)Nc2ncc3c(n2)-c2ccccc2CC3)cc1 22.2%
O=C(NC(=S)Nc1ccc(Cl)cc1Cl)C1CC1 -39.2%
CCOC(=O)/C(=N\Nc1ccccc1[N+](=O)[O-])c1csc(Nc2ccccc2)n1 23.4%
CCCOc1ccc(C2=CSC3=NCCN23)cc1Cl 28.9%
CN(c1ccc(OCC(=O)NC2=NCCS2)cc1)S(=O)(=O)c1ccc(F)cc1 -19.2%
COc1cc(OC)c2ccc(=O)oc2c1C(CCN1CCN(c2ccccc2)CC1)c1ccc2c(c1)OCO2 (stereo unspecified) 42.4%
O=C(CN1CCN(C2CCCCC2)CC1)Nc1ccccc1N1CCCCC1 20%
CN(C)/C=C/c1c(C#N)c(=O)ncn1Cc1ccccc1 13.9%
CCOc1ccc(-c2nc(N)ncc2-c2ccccc2OC)c(O)c1 11.3%
C/C(=N\N(C)C)c1ccc(OCCOc2ccc([N+](=O)[O-])cc2)cc1 -8.83%
Cn1c(C(=O)NCCc2ccsc2)cc2c(=O)n(C)c3ccccc3c21 -6.58%
COc1ccc(CCNC(=O)COC(=O)c2cnc(Cl)c(Cl)c2)cc1 -24.9%
CCCn1c(N)c(C(=O)CSc2nnc3n2CCCCC3)c(=O)[nH]c1=O 2.64%
O=c1c2c(ncn1Cc1ccccc1)nc1n2CCC1 19.7%
CCOc1ccc(CN2CCN(Cc3ccc4cc(F)ccc4n3)CC2CCO)cc1 (stereo unspecified) -16.3%
Cc1c(NC(=O)CSc2nnnn2-c2ccc(C(=O)O)cc2)c(=O)n(-c2ccccc2)n1C 11%
O=C(NCc1ccccc1)c1ccc(S(=O)(=O)Nc2cccc(C(F)(F)F)c2)cc1 25.2%
COc1ccc(C2CC(=O)Nc3sc(=N)c4c(N)c(C#N)c(N)nc4c32)cc1OC (stereo unspecified) 19.8%
Cc1ccc(S(=O)(=O)N2C[C@@H]3CCCC[C@@H]3[C@@H](C)[C@H]2c2cn(Cc3ccccc3)c3ccc(F)cc23)cc1 30%
COc1ccc(NC(=O)c2sc3nc(C)nc(N4CCN(c5ccccn5)CC4)c3c2C)c(OC)c1 36.5%
Cc1cccc([C@@H]2[C@@H]3C(=O)N(Cc4ccccc4)C(=O)[C@@H]3[C@]3(Cc4ccc(Cl)cc4)C(=O)N(c4cccc(Cl)c4)C(=O)N23)c1 8.94%
COc1ccc(/C=C(/CC(=O)Nc2ccc(C)cc2)c2nc3ccccc3s2)cc1 -25.3%
COc1ccc(S(=O)(=O)N2CCOCC2)cc1NC(=O)CSc1cc(C)ccc1C 9.92%
CCOC(=O)c1cnn(Cc2ccccc2Cl)c1N -23.4%
CCCCC1(C(=O)OCC)NC(c2ccc(O)cc2)C2C(=O)N(c3ccccc3)C(=O)C21 (stereo unspecified) 4.63%
CC(C)Cc1ccc(C(C)C(=N)N)cc1 (stereo unspecified) -18.4%
COc1ccccc1/C=N/Nc1nc(C)c(C(C)=O)s1 -49.5%
Oc1ccc(-c2cccc(-c3ccc(O)cc3)c2)cc1 -24.2%
COc1ccc(S(=O)(=O)Nc2ccc3cn[nH]c3c2)cc1[N+](=O)[O-] 0.751%
O=C1CN(C(=O)c2cc(F)cc(F)c2)c2ccccc2N1 21%
NC(=O)c1cc2ccccc2o/c1=N/NC(=O)c1cccc(F)c1 1.22%
CCC(C)Sc1nc2c(c(=O)[nH]c(=O)n2C)n1CC(O)COc1cccc2ccccc12 (stereo unspecified) 16.9%
COc1ccc(NC(=O)CS(=O)(=O)c2ccccc2)cc1 -16.7%
COc1cc2cc(C(=O)N/N=C/c3cccc(OC)c3OC)[nH]c2cc1OC -21.6%
CCC(NC(=O)c1cc(COc2ccc(F)c(F)c2)on1)c1ccncc1 (stereo unspecified) 5.8%
CN(C(=O)c1cccc([N+](=O)[O-])c1)c1ccccc1C(=O)NCc1ccccc1 10.9%
CC(C)(C)n1nnc(CCc2nnn(C(C)(C)C)n2)n1 13.5%
O=C(CNS(=O)(=O)c1ccc2c(c1)OCCCO2)N1CCN(c2ccc(F)cc2)CC1 7.54%
CCOc1cc(NC(=S)NCCCN(C)C)c(OCC)cc1NC(=O)C1CC1 3.9%
Cc1nc2ccccc2c(=O)n1NC(=O)c1ccccc1 -5.89%
CC(=O)NCC(=O)N1CCC(n2nccc2NC(=O)CCCc2ccccc2)CC1 -4.94%
COc1ccccc1CNC(=O)COC(=O)c1sc(C)nc1C -9.07%
COc1ccc(CC(=O)Nc2ccc(C(=O)NC(C)(C)C)cc2)cc1 -11.9%
COc1ccc(CCNC(=O)COC(=O)Cc2cccc(F)c2)cc1 5.4%
Cc1ccc(-c2cc(=O)[nH]c(NCc3ccccc3)n2)cc1 -3.28%
O=C(C1CCC(=O)N(C2CC2)C1)N1CCN(c2ccc(Cl)cc2)CC1 (stereo unspecified) -4.59%
O=C1C(C=NCC2CCCO2)=C(O)c2ccccc21 (stereo unspecified) -17%
O=C1c2ccccc2C(=O)C1c1ccccc1F -3.2%
CCCCN(C(=O)C1=NN(c2cc(C)ccc2C)C(=O)CC1)c1c(N)n(CCC)c(=O)[nH]c1=O 4.43%
O=C(NCc1ccc2c(c1)OCO2)c1c(O)nc2sccn2c1=O 16.7%
COc1ccc2[nH]c(C(=O)N/N=C/c3cc(OC)c(OC)c(OC)c3)cc2c1 11.4%
c1ccc(C2c3[nH]c4ccccc4c3CCN2Cc2cccn2-c2cccnc2)nc1 (stereo unspecified) 5.09%
CCCCC(c1nnnn1CS(=O)(=O)c1ccc(C)cc1)N1CCC(C(N)=O)CC1 (stereo unspecified) 20%
Cc1c(C(=O)NCC(c2ccco2)N2CCCC2)oc2ccc(Cl)cc12 (stereo unspecified) 21%
Cc1ccc(CNC(=O)[C@@H](NC(=O)Cc2ccccc2)C(C)C)cc1 33.2%
COc1ccc(CN(C)C(=O)CC(c2ccccc2)c2ccccc2)cc1 2.66%
CCCC(CNC(=O)COC(=O)C1=NNC(=O)CC1)c1ccc(Cl)cc1Cl (stereo unspecified) -11.5%
COCCC(=O)Nc1ccc2c(c1)CN(C(=O)CCOC)CC2 8.33%
COCCn1c(C)cc(C(=O)CN2c3cccc4cccc(c34)S2(=O)=O)c1C 5.95%
COc1cc(C(CCN2CCN(c3ccccc3)CC2)c2c(OC)cc(OC)c3ccc(=O)oc23)cc(OC)c1OC (stereo unspecified) 15.2%
CCOc1ccc(C(=O)Nc2ccc(CN3CCOCC3)cc2)cc1Cl -7.17%
CCN(CC)S(=O)(=O)c1ccc(-c2cn3ccc(C)cc3n2)cc1 -58.3%
Cc1ccc(-n2c(SCC(=O)NCCC3=CCCCC3)nc3n[nH]c(C)c3c2=N)cc1Cl 28.5%
CCOc1ccc(S(=O)(=O)Nc2ccc(OC)nc2)cc1 -9.26%
Cc1ccc(S(=O)(=O)N(C)CC(=O)NCCc2c[nH]c3ccccc23)cc1 6.29%
Cc1cc(C)n(CCNCc2c(C(=O)N3C[C@@H](C)O[C@@H](C)C3)nc3ccc(Cl)cn23)n1 6.66%
Clc1ccc(C[n+]2cc(-c3ccc(Cl)cc3)n3c2CCC3)cc1 31.8%
Cc1cccc(-n2ncc(C#N)c2-n2cccc2)c1 18.1%
O=C(/C=C/c1ccc([N+](=O)[O-])o1)NNC(=O)c1ccc(F)cc1 40%
O=C(CCNC(=O)c1ccccc1)NN=Cc1ccc(Br)o1 5.26%
COc1ccccc1C(=O)N1C(CC(=O)Nc2ccccc2C)C(=O)NC2CCCCC21 (stereo unspecified) 10.2%
Cc1ccc(/C=C/C(=O)O)cc1S(=O)(=O)N1CCC(Cc2ccccc2)CC1 -1.19%
COc1cc(C(=O)OCC(=O)NC23CC4CC(CC(C4)C2)C3)cc(OC)c1OC 11.3%
c1ccc(-c2cc(-c3ccccc3)[nH]n2)cc1 -145%

inhibition, active:
COc1cccc(-c2nnc(NC(=O)c3ccc(S(=O)(=O)N(CC(C)C)CC(C)C)cc3)o2)c1 72.2%
Nc1nc(CC(=O)CSc2ccc(Cl)cc2)nc(Nc2ccc(F)cc2)n1 81%
COc1ccc(N=Cc2c(O)[nH]c3ccccc23)cc1OC 61.3%
CN1CCN(c2ccccc2NC(=O)COc2ccc(C3CCCCC3)cc2)CC1 51.3%
Cc1ccc(C)c(N2CCN(C(=O)CCCCCn3c(=S)[nH]c4ccc(N5CCOCC5)cc4c3=O)CC2)c1 85.6%
O=C1CN(c2nc(-c3ccccc3)c3cc(Br)ccc3n2)c2ccccc2N1 66.1%
Cc1[nH]c(=O)c(C(=O)/C=C/c2ccccc2)c2c1CCCC2 70.9%
CCN1CCN(CCNC(=O)c2ccc(/C=C3/Sc4ccccc4N(Cc4cccc(C)c4)C3=O)cc2)CC1 96.1%
N#CC1=C(N)Oc2cc(O)ccc2C1C1CCCCC1 (stereo unspecified) 64.7%
Cc1cc(C)nc(S/C=C/C(=O)c2ccccc2)n1 65.8%
O=C(/C=C/c1ccc(Cl)c([N+](=O)[O-])c1)c1ccc(O)cc1 98.7%
CCn1c(O)c(N=NC(=O)c2cccc(S(=O)(=O)N3CCCCC3)c2)c2ccccc21 51%
Cc1nc(/N=C(\N)NC(=O)NC2CCCCC2)nc2ccccc12 53%
CCOc1cc(NC(=O)c2ccco2)c(OCC)cc1NC(=O)COc1ccccc1 55.2%
COC(=O)c1ccc(NC(=O)c2cc(Cl)ccc2OC)cc1 92.4%
CC(C)c1cc(C(=O)N/N=C/C(Br)=C/c2ccccc2)n[nH]1 66.1%
CSc1nc(N(C)NC(=O)c2cccc(C)c2)c2ccccc2n1 63%
Cc1cccc(-c2nc3ccc(C(=O)NCCN4CCN(C)CC4)cc3nc2-c2cccc(C)c2)c1 93.2%
Cc1ccc(OCC(O)CN2CCN(CC(O)COc3ccc(C)cc3Cl)CC2)c(Cl)c1 (stereo unspecified) 73.5%
